Where a name gives a salt, the structure may show the parent alone.
Test system: HeLa
Assay: nuclear count per well, robust Z-score vs DMSO; higher = more cells (less toxicity)
Conditions: 10 µM; 6 h
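Further: Hoechst-stained nuclei counted by automated confocal imaging of four fields per well in 384-well plates, with the robust Z-score based on the per-plate DMSO median and robust SD.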

Structure (SMILES) | nuclear count per well
CN(C)c1ccc(O)c2c1C[C@H]1C[C@H]3[C@H](N(C)C)C(O)=C(C(N)=O)C(=O)[C@@]3(O)C(O)=C1C2=O [Minocycline] | -0.15
O=C(NCCN1CCC(n2c(=O)[nH]c3cc(Cl)ccc32)CC1)c1ccc(F)cc1 [Halopemide] | -1.19
CCCCC/C=C\C/C=C\C/C=C\C/C=C\CCCC(=O)O[C@@H](CO)COCCCCCCCCCCCCCCCC [1-Hexadecyl-2-arachidonoyl-glycerol] | 0.524
CN/C(=N\c1ccc(C2=NNC(=O)CC2C)cc1)NC#N (centres undefined) [Siguazodan] | 0.637
CCCCCCCCCCCCCCCC(=O)O[C@@H]1[C@@H](O)[C@@H](O)[C@@H]([C@H](NC(=O)[C@@H]2C[C@@H](CCC)CN2C)[C@H](C)Cl)O[C@@H]1SC | -0.35
NNc1nncc2ccccc12 | 0.131
CO[C@H]1O[C@@H]2O[C@@]3(C)CC[C@H]4[C@H](C)CC[C@@H]([C@H]1C)[C@@]24OO3 [Artemether] | -0.294
CCCCN1CCCCC1C(=O)Nc1c(C)cccc1C (centres undefined) | -0.695
CCCCCC(O)C=CC1C(O)CC(O)C1CC=CCCCC(=O)O (stereo not drawn) [8-epi-Prostaglandin F2a] | 0.282
CCC(=O)N1CCN(c2ccc(-n3c(=O)ccc4cnc5ccc(-c6cnc7ccccc7c6)cc5c43)cc2C(F)(F)F)CC1 [Torin 1] | 0.787
Cc1cccc(CN2CCN(C(c3ccccc3)c3ccc(Cl)cc3)CC2)c1 (centres undefined) [Meclizine Dihydrochloride] | -0.912
COC(c1ccccc1)(c1ccccc1)[C@H](Oc1nc(C)cc(C)n1)C(=O)O [Ambrisentan] | 0.666
CC(C)[C@H](NC(=O)OCc1ccccc1)C(=O)N[C@H](C=O)Cc1ccccc1 [Calpain Inhibitor III] | -0.0197
N[C@H]1C(O)O[C@H](CO)[C@@H](O)[C@@H]1O (some centres undefined) [Glucosamine HCl] | 1.11
CC(=O)OC(C)C[N+](C)(C)C (centres undefined) [Methacholine Chloride] | 0.387
C#C[C@]1(O)CC[C@H]2[C@@H]3CCc4cc(O)ccc4[C@H]3CC[C@@]21C [Ethinyl estradiol] | 0.192
CCN1CCN(C(=O)N[C@@H](C(=O)N[C@@H]2C(=O)N3[C@@H]2SC(C)(C)[C@@H]3C(=O)O)c2ccccc2)C(=O)C1=O [Piperacillin] | 1.26
CC(C)c1ccc2oc3nc(N)c(C(=O)O)cc3c(=O)c2c1 [Amlexanox] | -0.135
C[N+](C)(C)CC(=O)O [Betaine] | 0.526
CCn1cc(C(=O)O)c(=O)c2cc(F)c(N3CCNCC3)cc21 [Norfloxacin] | 0.93

Structure (SMILES) | nuclear count per well
CCN(CC)CCOC(=O)C1(C2CCCCC2)CCCCC1 | 0.0346
Clc1ccc(CCC(Cn2ccnc2)Sc2c(Cl)cccc2Cl)cc1 (centres undefined) [Butoconazole Nitrate] | 1.32
NCCNCCNCCN [Trientine Dihydrochloride] | -0.593
CCOC(=O)[C@H](CCc1ccccc1)N[C@@H](C)C(=O)N1CCC[C@H]1C(=O)O [Enalapril] | 0.499
C=C[C@@]1(C)CC(=O)[C@]2(O)[C@@]3(C)[C@@H](O)CCC(C)(C)[C@@H]3[C@H](O)[C@H](OC(C)=O)[C@@]2(C)O1 [Forskolin] | 0.519
COc1ccccc1OCCNCC(O)COc1cccc2[nH]c3ccccc3c12 (centres undefined) [Carvedilol] | 0.57
NS(=O)(=O)c1cc(C(=O)O)c(NCc2ccco2)cc1Cl [Furosemide] | -0.612
Nc1c(Br)cc(Br)cc1CN[C@H]1CC[C@H](O)CC1 [Ambroxol hydrochloride] | -1.45
C=CCNC1=C2C[C@@H](C)C[C@H](OC)[C@H](O)[C@@H](C)/C=C(\C)[C@H](OC(N)=O)[C@@H](OC)/C=C\C=C(/C)C(=O)NC(=CC1=O)C2=O [17-Allylamino-geldanamycin] | -0.211
OC[C@H]1NC[C@H](O)[C@@H](O)[C@@H]1O [1-Deoxynojirimycin] | 0.783
CCc1nc(N)nc(N)c1-c1ccc(Cl)cc1 [Pyrimethamine] | 0.643
N#Cc1cc2c(OCC(O)CN3CCN(C(c4ccccc4)c4ccccc4)CC3)cccc2[nH]1 (centres undefined) | 0.46
COCCCC/C(=N\OCCN)c1ccc(C(F)(F)F)cc1 [Fluvoxamine Maleate] | 1.04
COC(=O)[C@H](c1ccccc1Cl)N1CCc2sccc2C1 [Clopidogrel Hydrogen Sulfate] | -0.543
COc1cc2nc(N(C)CCCNC(=O)C3CCCO3)nc(N)c2cc1OC (centres undefined) [Alfuzosin] | 0.548
CCCCC/C=C\C[C@@H](O)/C=C/C=C\C/C=C\CCCC(=O)O | -0.395
Cc1cccc(Nc2cc(Cl)nc(SCC(=O)O)n2)c1C | -0.718
C[N+](C)(C)C[C@H](O)CC(=O)[O-] [Levocarnitine] | 0.541
CCNC(=O)CCC/C=C\C[C@@H]1[C@@H](/C=C/[C@@H](O)CCc2ccccc2)[C@H](O)C[C@@H]1O [Bimatoprost] | -0.229

Source: the supplement of paper PMC9844399
